This is part of a sample that, as a whole, favours compounds with a hit. Of some 83,000 tested, about 20% had one in any assay.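 Plates (96-well) were seeded with cells, treated with compound at one concentration, and incubated for 48 hours before percent growth was determined.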 Active and inactive are the calls of the source. The calls were made as follows: active = growth percent below 10; inactive = the rest.
Columns and labels:
Experiment in all cases: NCI-60 one-dose screen, 48 h (100 = growth as untreated, 0 = no growth, -100 = all killed)
Conditions in all cases: 10 µM unless noted
EKVX NSCLC = system: EKVX NSCLC
SN12C renal = system: SN12C renal
UO-31 renal = system: UO-31 renal
TK-10 renal = system: TK-10 renal
ACHN renal = system: ACHN renal
CAKI-1 renal = system: CAKI-1 renal
A498 renal = system: A498 renal
CCRF-CEM leukemia = system: CCRF-CEM leukemia
MOLT-4 leukemia = system: MOLT-4 leukemia
SR leukemia = system: SR leukemia

Measured: growth

Nc1nc(-c2ccccc2Br)nn1-c1nc2ccccc2s1
inactive: EKVX NSCLC 92.2% | SN12C renal 100% | UO-31 renal 105% | TK-10 renal 118% | ACHN renal 98.3% | CAKI-1 renal 97.2% | A498 renal 101% | CCRF-CEM leukemia 101% | MOLT-4 leukemia 88.3% | SR leukemia 81.5%

CCCCC1COc2cccc3c2N1C=C/C3=C\C(=O)N(C)c1ccccc1 (stereo not given)
inactive: EKVX NSCLC 45.8% | SN12C renal 64.9% | UO-31 renal 59.3% | TK-10 renal 108% | ACHN renal 68.9% | CAKI-1 renal 72% | A498 renal 86.1% | CCRF-CEM leukemia 47.6% | MOLT-4 leukemia 55.7% | SR leukemia 66.6%

O=c1nc2sc3nc4ccccc4cc3cc-2s1
inactive: EKVX NSCLC 48% | SN12C renal 101% | UO-31 renal 117% | TK-10 renal 131% | ACHN renal 105% | CAKI-1 renal 137% | A498 renal 94.6% | CCRF-CEM leukemia 127% | MOLT-4 leukemia 120% | SR leukemia 134%

Cc1ccc2cccc(Oc3ccc(Nc4ncnc5onc(-c6ccccc6)c45)cc3)c2n1
inactive: EKVX NSCLC 85.5% | SN12C renal 83.9% | UO-31 renal 55.6% | TK-10 renal 86.6% | ACHN renal 80.1% | CAKI-1 renal 89.2% | A498 renal 13% | CCRF-CEM leukemia 80.7% | MOLT-4 leukemia 72.2% | SR leukemia 67%

COc1ccc(C2Nc3ncnc(N)c3N=C3c4ccccc4C(=O)C32)cc1 (stereo not given)
active: SR leukemia 9.71%
inactive: EKVX NSCLC 94.5% | SN12C renal 140% | UO-31 renal 67% | TK-10 renal 123% | ACHN renal 92.4% | CAKI-1 renal 80.1% | A498 renal 99.2% | CCRF-CEM leukemia 97.9% | MOLT-4 leukemia 57.9%

COc1ccc(N)c(-c2cc3c(c4c2[nH]c2ccc(OC)cc24)CCCC3)c1
inactive: EKVX NSCLC 72.5% | SN12C renal 87.8% | UO-31 renal 57.6% | TK-10 renal 114% | ACHN renal 89.4% | CAKI-1 renal 67.1% | A498 renal 88.8% | CCRF-CEM leukemia 55.4% | MOLT-4 leukemia 68.8% | SR leukemia 79.1%

CSc1nc2c(c(=O)n1C)N=C1c3ccccc3C(=O)C1C(c1ccccc1)N2 (stereo not given)
inactive: EKVX NSCLC 75.4% | SN12C renal 138% | UO-31 renal 71.1% | TK-10 renal 101% | ACHN renal 75.5% | CAKI-1 renal 53.4% | A498 renal 99.9% | CCRF-CEM leukemia 82.6% | MOLT-4 leukemia 84% | SR leukemia 27.1%
